# Measured values from paper PMC7862700, “An all-to-all approach to the identification of sequence-specific readers for epigenetic DNA modifications on cytosine”.
# Key:
# Assay in all cases: DAPPL (digital affinity profiling via proximity ligation, sequencing); 10 mM Tris-HCl pH 7.5, 50 mM NaCl, 1 mM DTT, 4% glycerol, room temperature, 30 min; GST-TFs on glutathione beads, 16-mer random dsDNA library, 0.1% formaldehyde crosslink after washing; high values mean tight binding
# FLI1 = target: T1, FLI1 (Homo sapiens, UniProt Q01543 1-452); settings: protein: recombinant; tags: N-terminal GST; dsDNA, one strand shown
# T1 sequence: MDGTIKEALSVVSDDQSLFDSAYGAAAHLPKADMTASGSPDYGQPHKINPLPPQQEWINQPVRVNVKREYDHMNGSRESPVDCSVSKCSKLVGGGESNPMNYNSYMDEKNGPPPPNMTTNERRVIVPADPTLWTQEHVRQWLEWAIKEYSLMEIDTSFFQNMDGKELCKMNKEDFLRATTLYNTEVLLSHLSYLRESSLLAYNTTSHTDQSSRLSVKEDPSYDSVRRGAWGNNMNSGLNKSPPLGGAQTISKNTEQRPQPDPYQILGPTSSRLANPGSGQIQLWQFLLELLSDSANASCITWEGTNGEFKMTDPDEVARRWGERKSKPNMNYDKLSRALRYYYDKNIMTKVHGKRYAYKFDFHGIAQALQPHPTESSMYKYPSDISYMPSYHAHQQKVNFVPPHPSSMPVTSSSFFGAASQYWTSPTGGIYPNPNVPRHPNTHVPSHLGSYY
# In short: (§1)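 Yeast served to express human transcription factors as GST fusions, which were then captured on glutathione beads and labelled with DNA barcodes. Pooled with a tag-only sample, they were incubated with 200 nmole of a 16-mer random double-stranded DNA library for 30 min at room temperature in Tris/NaCl/DTT/glycerol buffer, washed, crosslinked with 0.1% formaldehyde, ligated by proximity, amplified by PCR and sequenced. Dividing each hexamer's read frequency for a factor by its frequency for the tag-only sample gives the binding signal.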
# ELK1 = target: T2, ELK1 (Homo sapiens, UniProt P19419 1-428); settings: protein: recombinant; tags: N-terminal GST; dsDNA, one strand shown
# T2 sequence: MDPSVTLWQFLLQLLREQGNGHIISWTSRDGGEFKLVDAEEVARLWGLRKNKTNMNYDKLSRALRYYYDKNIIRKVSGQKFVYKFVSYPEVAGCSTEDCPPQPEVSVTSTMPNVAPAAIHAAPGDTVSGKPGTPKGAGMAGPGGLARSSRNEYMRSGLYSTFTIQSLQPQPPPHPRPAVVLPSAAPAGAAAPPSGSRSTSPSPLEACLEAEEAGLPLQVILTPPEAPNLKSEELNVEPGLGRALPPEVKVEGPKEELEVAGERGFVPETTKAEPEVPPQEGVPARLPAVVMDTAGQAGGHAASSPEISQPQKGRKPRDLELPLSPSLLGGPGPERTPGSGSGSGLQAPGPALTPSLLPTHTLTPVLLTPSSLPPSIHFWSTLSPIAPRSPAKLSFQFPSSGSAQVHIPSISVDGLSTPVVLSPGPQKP
# In short: as §1
# GABPA = target: T3, GABPA (Homo sapiens, UniProt Q06546 1-454); settings: protein: recombinant; tags: N-terminal GST; dsDNA, one strand shown
# T3 sequence: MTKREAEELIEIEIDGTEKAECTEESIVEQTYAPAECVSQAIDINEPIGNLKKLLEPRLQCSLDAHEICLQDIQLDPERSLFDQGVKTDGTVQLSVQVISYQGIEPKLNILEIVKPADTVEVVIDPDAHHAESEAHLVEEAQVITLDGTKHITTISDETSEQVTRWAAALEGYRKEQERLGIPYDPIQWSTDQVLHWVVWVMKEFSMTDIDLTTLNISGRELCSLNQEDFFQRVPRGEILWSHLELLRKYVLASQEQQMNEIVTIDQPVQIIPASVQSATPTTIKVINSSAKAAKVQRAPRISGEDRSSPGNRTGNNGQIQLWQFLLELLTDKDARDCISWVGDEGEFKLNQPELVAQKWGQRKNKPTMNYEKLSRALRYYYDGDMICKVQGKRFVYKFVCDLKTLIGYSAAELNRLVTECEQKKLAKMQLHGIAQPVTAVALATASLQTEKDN
# In short: as §1
# ERG = target: T4, ERG (Homo sapiens, UniProt P11308 1-479); settings: protein: recombinant; tags: N-terminal GST; dsDNA, one strand shown
# T4 sequence: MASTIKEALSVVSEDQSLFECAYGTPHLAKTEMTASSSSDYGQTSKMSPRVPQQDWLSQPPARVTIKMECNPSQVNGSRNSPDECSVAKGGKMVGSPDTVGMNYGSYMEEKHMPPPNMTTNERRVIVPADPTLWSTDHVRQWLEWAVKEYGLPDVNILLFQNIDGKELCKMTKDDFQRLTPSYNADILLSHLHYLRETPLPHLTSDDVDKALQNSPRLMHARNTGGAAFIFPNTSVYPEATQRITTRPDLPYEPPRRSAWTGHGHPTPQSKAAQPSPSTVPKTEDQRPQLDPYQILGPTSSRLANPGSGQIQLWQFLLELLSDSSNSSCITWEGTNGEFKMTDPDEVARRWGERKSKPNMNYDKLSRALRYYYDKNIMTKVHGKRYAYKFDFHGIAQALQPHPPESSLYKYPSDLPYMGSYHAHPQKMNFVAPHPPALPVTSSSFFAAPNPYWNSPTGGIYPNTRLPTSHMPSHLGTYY
# In short: as §1
# ELF1 = ELF1 (Homo sapiens, UniProt P32519 1-619); settings: protein: recombinant; tags: N-terminal GST; dsDNA, one strand shown
# In short: as §1
# EHF = target: T5, EHF (Homo sapiens, UniProt Q9NZC4 1-300); settings: protein: recombinant; tags: N-terminal GST; dsDNA, one strand shown
# T5 sequence: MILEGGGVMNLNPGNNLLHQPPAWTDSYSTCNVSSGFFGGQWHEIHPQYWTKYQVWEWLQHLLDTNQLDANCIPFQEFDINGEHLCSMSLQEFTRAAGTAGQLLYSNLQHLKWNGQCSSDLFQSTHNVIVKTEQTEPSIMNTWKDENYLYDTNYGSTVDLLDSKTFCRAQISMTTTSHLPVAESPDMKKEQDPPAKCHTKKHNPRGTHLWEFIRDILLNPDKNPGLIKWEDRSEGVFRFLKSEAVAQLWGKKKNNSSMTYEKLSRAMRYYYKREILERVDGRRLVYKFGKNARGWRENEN
# In short: as §1
# SPI1 = SPI1 (Homo sapiens, UniProt P17947 1-270); settings: protein: recombinant; tags: N-terminal GST; dsDNA, one strand shown
# In short: as §1
# SPIB = SPIB (Homo sapiens, UniProt Q01892 1-262); settings: protein: recombinant; tags: N-terminal GST; dsDNA, one strand shown
# In short: as §1
# ELK3 = target: T6, ELK3 (Homo sapiens, UniProt P41970 1-407); settings: protein: recombinant; tags: N-terminal GST; dsDNA, one strand shown
# T6 sequence: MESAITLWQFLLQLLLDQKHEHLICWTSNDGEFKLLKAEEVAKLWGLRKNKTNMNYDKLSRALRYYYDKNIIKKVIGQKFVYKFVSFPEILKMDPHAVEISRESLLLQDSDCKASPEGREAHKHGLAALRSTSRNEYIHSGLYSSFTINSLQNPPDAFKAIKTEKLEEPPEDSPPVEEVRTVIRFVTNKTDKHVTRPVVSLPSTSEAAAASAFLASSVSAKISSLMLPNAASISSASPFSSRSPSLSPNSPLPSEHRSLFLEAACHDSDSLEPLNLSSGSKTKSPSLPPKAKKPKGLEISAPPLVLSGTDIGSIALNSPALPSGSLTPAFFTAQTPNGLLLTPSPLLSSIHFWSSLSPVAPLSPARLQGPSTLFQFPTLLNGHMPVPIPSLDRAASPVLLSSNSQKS
# In short: as §1
# FEV = target: T7, FEV (Homo sapiens, UniProt Q99581 1-238); settings: protein: recombinant; tags: N-terminal GST; dsDNA, one strand shown
# T7 sequence: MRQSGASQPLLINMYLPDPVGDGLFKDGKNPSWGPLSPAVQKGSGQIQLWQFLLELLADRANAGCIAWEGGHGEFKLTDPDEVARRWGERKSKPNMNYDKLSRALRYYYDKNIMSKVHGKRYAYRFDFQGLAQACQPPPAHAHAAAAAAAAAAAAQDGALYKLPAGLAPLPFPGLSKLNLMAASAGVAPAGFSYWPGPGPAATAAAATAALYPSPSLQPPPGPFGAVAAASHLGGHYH
# In short: as §1
# ETV5 = ETV5 (Homo sapiens, UniProt P41161 1-510); settings: protein: recombinant; tags: N-terminal GST; dsDNA, one strand shown
# In short: as §1
# HSF1 = HSF1 (Homo sapiens, UniProt Q00613 1-529); settings: protein: recombinant; tags: N-terminal GST; chain copies: 3; dsDNA, one strand shown
# In short: as §1
# SPIC = target: T8, SPIC (Homo sapiens, UniProt Q8N5J4 1-248); settings: protein: recombinant; tags: N-terminal GST; dsDNA, one strand shown
# T8 sequence: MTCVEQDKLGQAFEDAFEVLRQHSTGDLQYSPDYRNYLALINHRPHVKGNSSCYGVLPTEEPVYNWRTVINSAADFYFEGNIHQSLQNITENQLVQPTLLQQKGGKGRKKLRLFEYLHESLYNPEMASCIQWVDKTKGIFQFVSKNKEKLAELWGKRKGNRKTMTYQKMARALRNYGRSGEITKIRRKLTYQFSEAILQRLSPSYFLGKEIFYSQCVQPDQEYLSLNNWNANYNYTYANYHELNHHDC
# In short: as §1
# ELF4 = ELF4 (Homo sapiens, UniProt Q99607 1-663); settings: protein: recombinant; tags: N-terminal GST; dsDNA, one strand shown
# In short: as §1
# ELK4 = target: T9, ELK4 (Homo sapiens, UniProt P28324-2 1-405); settings: protein: recombinant; tags: N-terminal GST; dsDNA, one strand shown
# T9 sequence: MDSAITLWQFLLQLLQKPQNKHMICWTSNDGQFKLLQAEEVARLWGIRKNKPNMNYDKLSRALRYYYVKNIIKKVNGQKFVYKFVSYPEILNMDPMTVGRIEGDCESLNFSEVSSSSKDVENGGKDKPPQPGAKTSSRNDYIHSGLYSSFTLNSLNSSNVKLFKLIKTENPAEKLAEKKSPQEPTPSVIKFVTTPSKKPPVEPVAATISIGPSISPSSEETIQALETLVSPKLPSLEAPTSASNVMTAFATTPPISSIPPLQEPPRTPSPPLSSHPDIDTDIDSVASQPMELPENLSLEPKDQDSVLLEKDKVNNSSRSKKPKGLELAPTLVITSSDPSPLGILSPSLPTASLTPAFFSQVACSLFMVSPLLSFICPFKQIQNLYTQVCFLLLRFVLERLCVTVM
# In short: as §1
# ETV2 = target: T10, ETV2 (Homo sapiens, UniProt O00321 1-342); settings: protein: recombinant; tags: N-terminal GST; dsDNA, one strand shown
# T10 sequence: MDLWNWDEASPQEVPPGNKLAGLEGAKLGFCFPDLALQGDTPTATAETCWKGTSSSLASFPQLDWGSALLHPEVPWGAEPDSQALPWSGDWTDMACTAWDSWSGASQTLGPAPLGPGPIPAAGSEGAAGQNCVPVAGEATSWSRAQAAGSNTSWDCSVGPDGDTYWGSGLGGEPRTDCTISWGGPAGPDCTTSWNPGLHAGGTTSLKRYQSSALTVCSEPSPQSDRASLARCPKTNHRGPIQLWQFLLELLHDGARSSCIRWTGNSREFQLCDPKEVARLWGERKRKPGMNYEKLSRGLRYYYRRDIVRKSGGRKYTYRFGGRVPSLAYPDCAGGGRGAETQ
# In short: as §1
# ELF3 = target: T11, ELF3 (Homo sapiens, UniProt P78545 1-371); settings: protein: recombinant; tags: N-terminal GST; dsDNA, one strand shown
# T11 sequence: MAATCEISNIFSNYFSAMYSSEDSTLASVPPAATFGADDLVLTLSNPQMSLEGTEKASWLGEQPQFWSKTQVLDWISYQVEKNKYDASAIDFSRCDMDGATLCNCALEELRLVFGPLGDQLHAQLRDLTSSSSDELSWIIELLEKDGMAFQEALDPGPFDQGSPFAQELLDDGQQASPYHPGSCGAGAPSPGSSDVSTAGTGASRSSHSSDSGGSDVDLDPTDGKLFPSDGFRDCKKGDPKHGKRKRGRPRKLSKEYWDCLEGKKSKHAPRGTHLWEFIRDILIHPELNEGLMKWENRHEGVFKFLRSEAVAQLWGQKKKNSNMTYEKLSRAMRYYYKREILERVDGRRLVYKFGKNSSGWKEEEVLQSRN
# In short: as §1
# CRX = CRX (Homo sapiens, UniProt O43186 1-299); settings: protein: recombinant; tags: N-terminal GST; dsDNA, one strand shown
# In short: as §1
# ETV1 = ETV1 (Homo sapiens, UniProt P50549 1-477); settings: protein: recombinant; tags: N-terminal GST; dsDNA, one strand shown
# In short: as §1
# ETV5, sequence (P41161 whole entry): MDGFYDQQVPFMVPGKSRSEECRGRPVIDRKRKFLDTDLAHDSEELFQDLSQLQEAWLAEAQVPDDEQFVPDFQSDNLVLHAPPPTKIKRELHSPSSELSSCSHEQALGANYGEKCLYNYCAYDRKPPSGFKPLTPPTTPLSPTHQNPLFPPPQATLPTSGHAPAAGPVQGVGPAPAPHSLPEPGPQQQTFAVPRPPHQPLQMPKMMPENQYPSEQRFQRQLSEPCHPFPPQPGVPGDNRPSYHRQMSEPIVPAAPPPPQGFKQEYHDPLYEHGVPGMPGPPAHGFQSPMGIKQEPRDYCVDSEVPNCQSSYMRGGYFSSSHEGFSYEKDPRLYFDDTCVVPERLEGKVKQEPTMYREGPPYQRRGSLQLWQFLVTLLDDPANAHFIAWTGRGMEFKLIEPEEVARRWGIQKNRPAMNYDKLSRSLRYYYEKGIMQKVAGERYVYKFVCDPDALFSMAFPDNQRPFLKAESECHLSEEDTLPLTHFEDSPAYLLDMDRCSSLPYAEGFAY
# HSF1, sequence (Q00613 whole entry): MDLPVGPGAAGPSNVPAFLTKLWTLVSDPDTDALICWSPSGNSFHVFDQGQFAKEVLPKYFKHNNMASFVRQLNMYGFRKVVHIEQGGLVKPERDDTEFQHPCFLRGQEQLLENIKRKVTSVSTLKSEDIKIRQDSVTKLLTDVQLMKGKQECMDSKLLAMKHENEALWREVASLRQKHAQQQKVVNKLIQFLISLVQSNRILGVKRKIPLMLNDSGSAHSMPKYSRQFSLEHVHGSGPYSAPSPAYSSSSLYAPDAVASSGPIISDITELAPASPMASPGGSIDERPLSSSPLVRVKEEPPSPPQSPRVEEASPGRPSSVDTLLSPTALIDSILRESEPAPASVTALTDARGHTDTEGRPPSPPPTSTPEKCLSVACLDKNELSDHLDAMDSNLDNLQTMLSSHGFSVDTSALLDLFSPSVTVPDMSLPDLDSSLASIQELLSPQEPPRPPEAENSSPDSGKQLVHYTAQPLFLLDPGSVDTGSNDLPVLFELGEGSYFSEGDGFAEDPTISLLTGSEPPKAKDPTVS
# ELF1, sequence (P32519 whole entry): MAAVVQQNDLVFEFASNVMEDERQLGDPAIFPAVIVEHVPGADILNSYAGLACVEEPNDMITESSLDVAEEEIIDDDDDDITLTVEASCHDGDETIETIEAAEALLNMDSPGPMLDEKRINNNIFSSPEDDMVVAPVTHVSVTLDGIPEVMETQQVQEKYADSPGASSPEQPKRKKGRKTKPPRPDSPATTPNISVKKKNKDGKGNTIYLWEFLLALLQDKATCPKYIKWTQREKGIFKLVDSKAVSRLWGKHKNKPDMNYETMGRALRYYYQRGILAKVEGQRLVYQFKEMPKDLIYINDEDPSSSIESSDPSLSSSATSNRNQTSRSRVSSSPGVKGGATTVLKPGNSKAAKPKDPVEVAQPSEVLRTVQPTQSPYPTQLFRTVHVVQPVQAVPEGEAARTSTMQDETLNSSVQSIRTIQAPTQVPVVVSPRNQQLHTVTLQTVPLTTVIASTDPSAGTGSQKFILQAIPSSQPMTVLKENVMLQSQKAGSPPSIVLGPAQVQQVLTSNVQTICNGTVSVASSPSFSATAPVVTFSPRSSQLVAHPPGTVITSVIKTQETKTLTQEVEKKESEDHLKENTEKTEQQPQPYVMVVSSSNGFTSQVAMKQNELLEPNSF
# CRX, sequence (O43186 whole entry): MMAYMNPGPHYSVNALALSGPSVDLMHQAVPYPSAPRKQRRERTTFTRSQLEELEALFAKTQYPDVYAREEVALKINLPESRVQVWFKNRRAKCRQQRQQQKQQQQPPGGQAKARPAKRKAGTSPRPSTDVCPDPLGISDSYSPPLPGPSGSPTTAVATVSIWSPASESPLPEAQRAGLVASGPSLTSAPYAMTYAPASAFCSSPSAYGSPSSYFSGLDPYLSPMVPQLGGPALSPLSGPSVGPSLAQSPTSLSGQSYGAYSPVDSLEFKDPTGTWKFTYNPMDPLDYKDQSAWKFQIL
# ELF4, sequence (Q99607 whole entry): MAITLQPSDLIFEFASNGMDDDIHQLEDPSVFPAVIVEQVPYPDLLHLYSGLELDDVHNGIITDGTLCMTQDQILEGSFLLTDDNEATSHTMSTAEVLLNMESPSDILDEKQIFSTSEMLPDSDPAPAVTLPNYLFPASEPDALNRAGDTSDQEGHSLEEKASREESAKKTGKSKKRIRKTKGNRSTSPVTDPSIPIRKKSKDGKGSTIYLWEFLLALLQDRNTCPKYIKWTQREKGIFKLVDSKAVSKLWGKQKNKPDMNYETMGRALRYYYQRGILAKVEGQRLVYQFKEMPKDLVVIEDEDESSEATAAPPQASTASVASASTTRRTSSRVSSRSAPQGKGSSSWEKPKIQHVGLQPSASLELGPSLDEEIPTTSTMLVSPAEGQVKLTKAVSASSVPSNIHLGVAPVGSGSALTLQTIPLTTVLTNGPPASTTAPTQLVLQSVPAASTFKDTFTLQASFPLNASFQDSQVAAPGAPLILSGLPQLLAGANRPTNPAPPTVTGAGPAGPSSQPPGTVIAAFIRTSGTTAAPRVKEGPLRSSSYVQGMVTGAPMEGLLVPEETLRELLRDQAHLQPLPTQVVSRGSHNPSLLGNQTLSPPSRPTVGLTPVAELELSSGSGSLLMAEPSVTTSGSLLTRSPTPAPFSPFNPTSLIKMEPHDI
# SPIB, sequence (Q01892 whole entry): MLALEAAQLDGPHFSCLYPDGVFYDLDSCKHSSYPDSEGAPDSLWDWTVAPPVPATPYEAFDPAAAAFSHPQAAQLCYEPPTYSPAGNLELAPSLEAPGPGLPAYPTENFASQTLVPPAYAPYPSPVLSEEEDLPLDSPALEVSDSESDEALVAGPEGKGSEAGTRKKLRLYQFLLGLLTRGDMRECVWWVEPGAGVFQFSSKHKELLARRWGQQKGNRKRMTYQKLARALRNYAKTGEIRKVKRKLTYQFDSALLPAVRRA
# ETV1, sequence (P50549 whole entry): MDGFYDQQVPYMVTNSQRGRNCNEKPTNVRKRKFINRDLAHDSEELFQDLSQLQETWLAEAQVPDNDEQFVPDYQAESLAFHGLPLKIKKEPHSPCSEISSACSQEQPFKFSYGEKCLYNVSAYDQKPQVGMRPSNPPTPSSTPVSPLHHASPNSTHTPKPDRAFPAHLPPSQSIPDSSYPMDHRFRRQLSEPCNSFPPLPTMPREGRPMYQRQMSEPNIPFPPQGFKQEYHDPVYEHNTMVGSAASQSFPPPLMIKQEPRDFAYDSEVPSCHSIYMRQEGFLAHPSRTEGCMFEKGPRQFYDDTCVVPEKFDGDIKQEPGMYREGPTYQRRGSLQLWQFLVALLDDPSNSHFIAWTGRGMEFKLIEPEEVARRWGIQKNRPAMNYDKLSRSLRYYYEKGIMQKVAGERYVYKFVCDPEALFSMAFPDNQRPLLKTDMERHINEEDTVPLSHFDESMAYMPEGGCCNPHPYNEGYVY
sequence,measurement,setting,value
CCTGAT,binding signal,FLI1,"1.27 fold enrichment (6-mer frequency, TF over GST control)"
same,binding signal,ELK1,"1.56 fold enrichment (6-mer frequency, TF over GST control)"
same,binding signal,GABPA,"1.5 fold enrichment (6-mer frequency, TF over GST control)"
same,binding signal,ERG,"1.42 fold enrichment (6-mer frequency, TF over GST control)"
same,binding signal,ELF1,"1.38 fold enrichment (6-mer frequency, TF over GST control)"
same,binding signal,EHF,"1.45 fold enrichment (6-mer frequency, TF over GST control)"
same,binding signal,SPI1,"1.5 fold enrichment (6-mer frequency, TF over GST control)"
same,binding signal,SPIB,"1.6 fold enrichment (6-mer frequency, TF over GST control)"
same,binding signal,ELK3,"1.45 fold enrichment (6-mer frequency, TF over GST control)"
same,binding signal,FEV,"1.32 fold enrichment (6-mer frequency, TF over GST control)"
same,binding signal,ETV5,"1.49 fold enrichment (6-mer frequency, TF over GST control)"
same,binding signal,HSF1,"1.32 fold enrichment (6-mer frequency, TF over GST control)"
same,binding signal,SPIC,"1.42 fold enrichment (6-mer frequency, TF over GST control)"
same,binding signal,ELF4,"1.59 fold enrichment (6-mer frequency, TF over GST control)"
same,binding signal,ELK4,"1.5 fold enrichment (6-mer frequency, TF over GST control)"
same,binding signal,ETV2,"1.55 fold enrichment (6-mer frequency, TF over GST control)"
same,binding signal,ELF3,"1.34 fold enrichment (6-mer frequency, TF over GST control)"
same,binding signal,CRX,"1.44 fold enrichment (6-mer frequency, TF over GST control)"
same,binding signal,ETV1,"1.46 fold enrichment (6-mer frequency, TF over GST control)"
